Data as given in PubChem BioAssay AID750 (Sanford-Burnham Center for Chemical Genomics, 2007).
Out of some 86,000 compounds screened, about 140 (0.16%) were called active.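 How the source made its calls: active means activation factor of at least 2 for MT1-MMP transcription at 10 µM; inactive means the rest.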 Only a selection was taken, and actives are over-represented in it overall.

test: MT1-MMP promoter reporter activation – cell-based, luciferase luminescence, primary screen (AID 750); conditions: HT1080 MT1-MMP promoter luciferase reporter, overnight, at 10 µM, stronger effect = higher value

Row | SMILES | activation factor
1 | O=C(NC(=O)c1ccccc1)NC(=O)c1ccccc1 | 1 (inactive)
2 | O=C(CSC1=Nc2ccccc2C2=NC(CC(=O)NCc3ccco3)C(=O)N12)NCc1ccco1 (stereo not given) | 1.1 (inactive)
3 | Cc1ccc(OCCCC(=O)Nc2ccc(N3CCOCC3)cc2)cc1 | 1.1 (inactive)
4 | CCOc1ccccc1NC(=O)c1cccnc1 | 1.3 (inactive)
5 | CS(=O)(=O)N1CCN(c2cccc(Cl)n2)CC1 | 1.2 (inactive)
6 | CCOC(=O)c1c(C)nc2c(c1C)c(=O)oc1ccccc12 | 1.1 (inactive)
7 | Cc1ccc(CNC(=O)COc2ccc(S(=O)(=O)NC(C)C)cc2)cc1 | 1.1 (inactive)
8 | O=C(COc1ccc(Cl)cc1)NCCSc1ccccc1 | 1.2 (inactive)
9 | Cc1ccc(S(=O)(=O)NCCN2CCOCC2)cc1C | 1.1 (inactive)
10 | O=C(Cc1ccc(-n2c(=O)[nH]c3ccccc3c2=O)cc1)N1CCN(c2cccc(Cl)c2)CC1 | 1 (inactive)
11 | COC(=O)c1ccc(NC(=O)Nc2ccc(C)cc2)cc1 | 1.6 (inactive)
12 | COc1ccc(C(=O)Cc2cnn(-c3ccccc3)c2)c(O)c1 | 1.3 (inactive)
13 | CC1CN(S(=O)(=O)c2ccccc2)C(C)CN1S(=O)(=O)c1ccccc1 (stereo not given) | 1.3 (inactive)
14 | NC(=O)c1ncc(C(F)(F)F)cc1Oc1ccc(F)cc1 | 1.1 (inactive)
15 | CCN1CCN(C(=O)c2cc3cc4ccc(OC)cc4nc3s2)CC1 | 1.3 (inactive)
16 | N#Cc1ccc(C=NC(c2ccccc2)c2ccccc2)cc1 | 1.2 (inactive)
17 | O=C(CC12CC3CC(CC(C3)C1)C2)Nc1ccc2c(c1)COC2=O | 1 (inactive)
18 | CS(=O)(=O)N(CC(=O)N1CCN(Cc2ccccc2)CC1)c1ccc2c(c1)OCCO2 | 0.9 (inactive)
19 | CCS(=O)(=O)Nc1ccc(C2=NN(S(=O)(=O)c3ccc(F)cc3)C(c3ccco3)C2)cc1 (stereo not given) | 1.1 (inactive)
20 | Cc1cccc(-n2ncc3c(N4CCc5ccccc54)ncnc32)c1 | 1.5 (inactive)
21 | Cc1cc(-c2ccccc2)nc(N2CCC(C(=O)NC34CC5CC(CC(C5)C3)C4)CC2)n1 | 1.3 (inactive)
22 | Cc1ccc2c(c1)c1ncn(CCC3=CCCCC3)c(=O)c1n2C | 1.3 (inactive)
23 | Cc1ccc2c(c1)c1ncnc(N3CCc4ccccc4C3)c1n2C | 2 (active)
24 | COc1ccc(CN(C(=O)CSc2nnc(-c3ccc(OC)c(OC)c3)o2)c2ccc(F)cc2)cc1 | 1.2 (inactive)
25 | CCCCCOC(=O)c1ccc(N2C(=O)C3C4C=CC(C4)C3C2=O)cc1 (stereo not given) | 1.2 (inactive)

Row | SMILES | activation factor
26 | C=CCn1c(SCc2c(C)noc2C)nc2sc3c(c2c1=O)CCC(C)C3 (stereo not given) | 0.6 (inactive)
27 | Cc1ccccc1-n1nc(C)c2cc(C(=O)NC3CC3)sc21 | 1.1 (inactive)
28 | COC(=O)CSc1nc2c(c(C3CC=CCC3)c1C#N)CCC2 (stereo not given) | 1 (inactive)
29 | CCCNC(=S)N1CCC(NC(=O)C23CC4CC(CC(C4)C2)C3)CC1 | 1.2 (inactive)
30 | CC(C)OC(=O)CN1C(=O)C(=O)c2ccccc21 | 1.3 (inactive)
31 | O=C(/C=C/c1ccc(Cl)cc1Cl)c1cccnc1 | 1 (inactive)
32 | COc1ccc(NC(=O)CCN2CCCC2)c(OC)c1 | 1.2 (inactive)
33 | O=C(O)CSCc1ccc(C(=O)O)o1 | 1.2 (inactive)
34 | Cc1ccc(C2=CSC3=NS(=O)(=O)CCN23)cc1C | 1.1 (inactive)
35 | Cn1c(SCC(=O)NC2CCCCC2)nnc1-c1cc2ccccc2o1 | 1.4 (inactive)
36 | Cc1ccc(-n2nc3cc(C)c(NC(=O)c4cccnc4)cc3n2)cc1 | 1.5 (inactive)
37 | COc1ccc(C2C(C(C)=O)=C(O)C(=O)N2Cc2cccnc2)cc1 (stereo not given) | 1.2 (inactive)
38 | CN(C)S(=O)(=O)c1ccc(NC(=O)COC(=O)c2n[nH]c3ccccc23)cc1 | 1.3 (inactive)
39 | Cc1cc(N/C=C\C(=O)c2ccc(Cl)c(Cl)c2)no1 | 2.1 (active)
40 | CC1=CC(C)(C)NC(=S)N1c1ccccc1 | 1.1 (inactive)
41 | COC(=O)C1=C(C)N=C2SC(C)C(=O)N2C1/C=C/c1ccccc1 (stereo not given) | 1.1 (inactive)
42 | Cc1nn(C(C)CC(=O)O)c(C)c1C (stereo not given) | 1.2 (inactive)
43 | Cc1cccc(C(=O)N2CCCN(C(=O)c3cccc(C)c3)CC2)c1 | 1 (inactive)
44 | CSc1nc2nc3c(c(=O)n2[nH]1)CCC3 | 1.2 (inactive)
45 | c1ccc(C(c2ccccc2)N2CCN(Cc3nnnn3C3CCCCC3)CC2)cc1 | 2 (active)
46 | COc1cc(C)c(C(C)C)cc1S(=O)(=O)n1ccnc1 | 1.2 (inactive)
47 | Cc1cc(Oc2ccccc2)nc(N2CCOCC2)n1 | 1.1 (inactive)
48 | COc1ccc(N(CC(=O)NC2CCCCC2)C(=O)CNC(=O)c2ccco2)c(OC)c1 | 1.2 (inactive)
49 | CCOc1ccc(C(=O)NC(C(=O)NCc2ccccn2)C(C)C)cc1 (stereo not given) | 1.3 (inactive)
50 | COC(=O)c1ccc(S(=O)(=O)N2CCC(c3nc4ccccc4o3)CC2)cc1 | 1.1 (inactive)

Row | SMILES | activation factor
51 | CCOc1ccc(NC(=O)CCS(=O)(=O)c2ccc3c(c2)CCCN3C(=O)CC)cc1 | 1.1 (inactive)
52 | Cn1c(Cc2cccc3ccccc23)nnc1SCC(=O)N1CCN(c2cccc(Cl)c2)CC1 | 1.1 (inactive)
53 | COc1ccc(C(=O)Nc2ccc(S(=O)(=O)NC(C)C)cc2)cc1 | 1.1 (inactive)
54 | O=C(CN(c1ccccc1)S(=O)(=O)c1ccc(Cl)cc1)Nc1ccccc1C(=O)N1CCCC1 | 0.9 (inactive)
55 | C=C(C)CNC(=S)/N=c1\scc(C)n1CC | 1.3 (inactive)
56 | CC(C)CC[n+]1ccn(C2=C([O-])c3ccccc3C(=O)/C2=N\S(=O)(=O)c2ccccc2)c1 | 0.8 (inactive)
57 | Cc1ccn(C(CC(=O)c2ccc(Br)cc2)C(=O)O)n1 (stereo not given) | 1.1 (inactive)
58 | CC1=NN(/C(=N\c2nnc(C)s2)Nc2ccccc2)[C@H](c2ccc(C)cc2)S1 | 1.1 (inactive)
59 | OC(C#CCN1CCOCC1)(c1ccccc1)C1CCCCC1 (stereo not given) | 1.1 (inactive)
60 | Cc1ccc(S(=O)(=O)NCC(=O)N(CC(=O)NC(C)(C)C)Cc2cccs2)cc1 | 1.1 (inactive)
61 | COC(=O)c1ccc(C(NC(=O)OCc2ccccc2)/C(C)=C/[C@@H](C)C(=O)NCc2ccc(OC)c(OC)c2)cc1 (stereo not given in full) | 1.4 (inactive)
62 | CN(C)c1nc(N)nc(CSc2ccccn2)n1 | 1.1 (inactive)
63 | CCCCN(CC)CCNC(=O)c1[nH]c(C)c(C(C)=O)c1C | 0.9 (inactive)
64 | CCOc1cc(NC(=O)c2cnccn2)c(OCC)cc1NC(=O)c1ccc(C)cc1 | 1.3 (inactive)
65 | CC1=C(C(=O)OC(C)(C)C)C(c2ccc(Br)cc2)NC(=O)N1CCCC(=O)O (stereo not given) | 1.1 (inactive)
66 | O=C(NCCc1ccccc1)c1ccc(OCCOc2ccccc2)cc1 | 1 (inactive)
67 | CC(Nc1nc(N2CCCC2)nc2ccccc12)c1ccccc1 (stereo not given) | 1.1 (inactive)
68 | CSc1nc(C)cc(SC(C(C)=O)C(=O)Nc2ccccc2)n1 (stereo not given) | 1.1 (inactive)
69 | CCCc1nnc(NC(=O)c2cccs2)s1 | 1.4 (inactive)
70 | CCOCN(C(=O)Cn1c(C(C)O)nc2ccccc21)c1c(C)cccc1CC (stereo not given) | 1.2 (inactive)
71 | Cc1cc(NC(=O)CSc2nnc(-c3ccc(Cl)s3)o2)no1 | 1.1 (inactive)
72 | COc1ccc(C(c2nnnn2C2CCCCC2)N2CCN(c3ccccc3F)CC2)cc1 (stereo not given) | 1.1 (inactive)
73 | Cc1ccc(N(Cc2ccc(C(=O)Nc3ccccc3C(=O)NCc3ccco3)cc2)S(C)(=O)=O)cc1C | 1.1 (inactive)
74 | COc1ccc(-c2oc(/N=C/N3CCCC3)c(C#N)c2-c2ccc(OC)cc2)cc1 | 1.1 (inactive)
75 | OC(COCCC12CC3CC(CC(C3)C1)C2)CN1CCCCC1 (stereo not given) | 1.1 (inactive)

Row | SMILES | activation factor
76 | CC(C)C(OC(=O)c1cccs1)C(=O)NC1CCCCC1 (stereo not given) | 1.3 (inactive)
77 | CCOc1ccc(NC(=O)CN(C)CC(=O)Nc2cccc(Cl)c2C)cc1OCC | 0.9 (inactive)
78 | COC(=O)[C@@]1(Cc2ccccc2)C=C[C@@H](C)N1 | 1.2 (inactive)
79 | O=C(NCCSCc1ccccc1)c1ccc(Cl)c(S(=O)(=O)N2CCOCC2)c1 | 1.1 (inactive)
80 | Cc1noc(NS(=O)(=O)c2ccc(N/C=C/C(=O)c3ccccc3)cc2)c1C | 1.3 (inactive)
81 | CCOC(=O)c1ccccc1NS(=O)(=O)c1ccc(OC)cc1 | 1 (inactive)
82 | COc1ccc(C2C(C(C)=O)=C(O)C(=O)N2c2nccs2)cc1 (stereo not given) | 1 (inactive)
83 | CN(C)c1ccnc2sc3c(=O)n(-c4ccc(Cl)cc4)cnc3c12 | 1.5 (inactive)
84 | CC(C)CNC(=O)CC(c1ccccc1)c1c(O)ccc2ccccc12 (stereo not given) | 1 (inactive)
85 | Cc1cc(C)n(-c2nc(O)cc(=O)[nH]2)n1 | 1 (inactive)
86 | O=C1/C(=C\Nc2ccccc2)CCN1c1ncccn1 | 1.9 (inactive)
87 | COc1ccc(/C=N/Nc2nc3ccccc3o2)cc1OC | 1.7 (inactive)
88 | O=C1CCCc2nn(-c3ccccc3)nc21 | 1.5 (inactive)
89 | CCCCc1nc(NCCN)c(C#N)c2c1CSC(C)(C)C2 | 1.4 (inactive)
90 | Cc1ccc(OCC(=O)N2CCN(C(=O)c3cccnc3)CC2)cc1 | 1 (inactive)
91 | CCOC(=O)c1ccc2c(c1)nc(C)n2CC | 1.6 (inactive)
92 | COc1ccc(CN(Cc2ccco2)S(=O)(=O)c2ccc(S(=O)(=O)N3CCCC3)cc2)cc1 | 1 (inactive)
93 | CCN(CC(=O)NC1CCS(=O)(=O)C1)c1nc(-c2cccnc2)nc2ccccc12 (stereo not given) | 1.1 (inactive)
94 | O=S(=O)(c1ccc(Br)cc1)n1ccc2ccccc21 | 1.1 (inactive)
95 | COc1ccc(C)cc1S(=O)(=O)Nc1cccc(Cl)c1Cl | 1.1 (inactive)
96 | CC1CCN(C(=O)CN(c2ccc(Oc3ccccc3)cc2)S(C)(=O)=O)CC1 | 1 (inactive)
97 | O=C(CN1CCN(C(=O)c2ccco2)CC1)Nc1ccc2c(c1)OCO2 | 1.4 (inactive)
98 | COc1ccc(C2=NOC3(CC(=O)N(c4ccc(C)cc4)C3=O)C2)cc1 (stereo not given) | 1.2 (inactive)
99 | CC(C)CCSc1ncnc2c1oc1nc3c(cc12)COC(C)(C)C3 | 1.1 (inactive)
100 | CCOC(=O)CN1C(=O)C(=O)c2cc(C)ccc21 | 1.1 (inactive)
